PubChem BioAssay (EPA / NIEHS)
Inconclusive results are not listed. The source made the active and inactive calls. How the source made its calls, unless noted: active means hit-call score of the fitted dose curve at least 0.9, where 1 is the maximum; inactive means score below 0.9.

What was measured:
[1] = ATG_CMV_CIS: Attagene CIS-FACTORIAL HepG2 Assay for human CMV (Internal Marker) (AID 2282928); settings: HepG2 CMV promoter reporter, transcription factor profiling; actives raise or lower the signal;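 further: endpoint acts as a background internal control marker rather than a target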
Method in brief: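 24 h chemical treatment, HepG2 with transient multi-reporter transfection; RNA → oligo(dT) RT → PCR → 6-FAM extension → HpaI digest → CE fluorescence. Bidirectional fit, DMSO negative control.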

[2] = ATG_DR4_LXR_CIS: Attagene CIS-FACTORIAL HepG2 Assay for human Liver X Receptor (LXR), DR4 submotif (AID 2282929); settings: HepG2 Attagene DR4 cis-reporter, mRNA transcription; actives raise or lower the signal
Method in brief: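 Measures endogenous transcription factor activity via a DR4-driven reporter transcript in human HepG2 cells. Compounds incubated 24 h; mRNA quantified by RT-PCR and capillary electrophoresis, analysed as gain or loss of signal versus DMSO.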

[3] = target: Transcription factor E2F1 (Homo sapiens) (UniProt Q01094); experiment: ATG_E2F_CIS: Attagene CIS-FACTORIAL HepG2 Assay for human E2F Transcription Factor 1 (AID 2282935); settings: HepG2 Attagene cis-reporter, E2F reporter RNA transcripts; actives raise or lower the signal
Transcription factor E2F1 (Homo sapiens), sequence (Q01094 whole entry, looked up): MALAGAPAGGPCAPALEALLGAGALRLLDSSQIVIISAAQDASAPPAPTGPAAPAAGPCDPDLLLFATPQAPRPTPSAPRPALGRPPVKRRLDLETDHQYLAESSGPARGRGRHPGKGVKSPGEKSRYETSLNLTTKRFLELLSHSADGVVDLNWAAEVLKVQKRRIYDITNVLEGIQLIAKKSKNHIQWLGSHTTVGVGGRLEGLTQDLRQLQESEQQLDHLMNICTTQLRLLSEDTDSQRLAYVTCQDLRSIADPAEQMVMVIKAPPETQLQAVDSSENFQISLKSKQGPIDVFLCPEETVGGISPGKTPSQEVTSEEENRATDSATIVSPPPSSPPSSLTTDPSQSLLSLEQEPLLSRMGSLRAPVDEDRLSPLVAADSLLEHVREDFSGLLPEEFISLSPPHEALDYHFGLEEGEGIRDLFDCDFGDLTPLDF
Method in brief: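 In this cis-factorial format, endogenous factor activity drives transfected reporters in HepG2; transcripts collected at 24 h are quantified by fluorescence after RT-PCR and capillary separation.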

[4] = ATG_M_19_CIS: Attagene CIS-FACTORIAL HepG2 Assay for M19 Transcription Factor (Internal Marker) (AID 2282939); settings: HepG2 Attagene CIS-FACTORIAL M19 internal marker reporter; actives raise or lower the signal
Method in brief: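 Chemical-treated HepG2 (24 h) with MRTU constructs; reporter transcripts detected by fluorescent RT-PCR fragment analysis on capillary electrophoresis. Internal background marker, DMSO as baseline.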

[5] = target: Hepatocyte nuclear factor 3-beta (Homo sapiens) (UniProt Q9Y261); experiment: ATG_FoxA2_CIS: Attagene CIS-FACTORIAL HepG2 Assay for human Forkhead box A2 (FOXA2) (AID 2282942); settings: HepG2 cis-reporter transcription factor activity, 24 h; actives raise or lower the signal
Hepatocyte nuclear factor 3-beta (Homo sapiens), sequence (Q9Y261 whole entry, looked up): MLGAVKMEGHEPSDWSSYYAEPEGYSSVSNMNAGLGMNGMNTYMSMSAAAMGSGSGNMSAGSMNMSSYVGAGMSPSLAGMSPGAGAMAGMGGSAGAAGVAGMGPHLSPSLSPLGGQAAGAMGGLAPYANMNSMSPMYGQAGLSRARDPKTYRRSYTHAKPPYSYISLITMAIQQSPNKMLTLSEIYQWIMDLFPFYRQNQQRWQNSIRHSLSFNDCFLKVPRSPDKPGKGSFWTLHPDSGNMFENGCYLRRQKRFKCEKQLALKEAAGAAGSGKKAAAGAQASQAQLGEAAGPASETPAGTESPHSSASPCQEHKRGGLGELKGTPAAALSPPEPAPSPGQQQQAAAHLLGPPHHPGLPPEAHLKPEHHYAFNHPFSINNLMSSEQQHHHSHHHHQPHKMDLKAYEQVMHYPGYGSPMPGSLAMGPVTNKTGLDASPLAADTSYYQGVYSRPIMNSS
Method in brief: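 In transiently transfected human HepG2 cells, promoter-driven reporter mRNA levels after 24 h chemical exposure are determined via RT-PCR with capillary electrophoresis. DMSO serves as baseline for bidirectional fitting.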

[6] = ATG_ISRE_CIS: Attagene CIS-FACTORIAL HepG2 Assay for human Interferon Regulatory Factor 1 (IRF1) binding to an Interferon-Stimulated Response Element (ISRE) (AID 2282948); settings: HepG2 ISRE cis-reporter (Attagene), mRNA transcription readout; actives raise or lower the signal
Method in brief: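 Multiplexed mRNA reporter readout in human liver HepG2 cells: cis-element-driven reporters transfected, compound added for 24 h, transcripts amplified, fluorescently labelled and sized by capillary electrophoresis; curve fitting bidirectional against DMSO.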

[7] = target: Hypoxia-inducible factor 1-alpha (Homo sapiens) (UniProt Q16665); experiment: ATG_HIF1a_CIS: Attagene CIS-FACTORIAL HepG2 Assay for human Hypoxia Inducible Factor 1 (HIF1A) (AID 2282951); settings: HepG2 Attagene cis-factorial HIF1a reporter transcription; actives raise or lower the signal
Hypoxia-inducible factor 1-alpha (Homo sapiens), sequence (Q16665 whole entry, looked up): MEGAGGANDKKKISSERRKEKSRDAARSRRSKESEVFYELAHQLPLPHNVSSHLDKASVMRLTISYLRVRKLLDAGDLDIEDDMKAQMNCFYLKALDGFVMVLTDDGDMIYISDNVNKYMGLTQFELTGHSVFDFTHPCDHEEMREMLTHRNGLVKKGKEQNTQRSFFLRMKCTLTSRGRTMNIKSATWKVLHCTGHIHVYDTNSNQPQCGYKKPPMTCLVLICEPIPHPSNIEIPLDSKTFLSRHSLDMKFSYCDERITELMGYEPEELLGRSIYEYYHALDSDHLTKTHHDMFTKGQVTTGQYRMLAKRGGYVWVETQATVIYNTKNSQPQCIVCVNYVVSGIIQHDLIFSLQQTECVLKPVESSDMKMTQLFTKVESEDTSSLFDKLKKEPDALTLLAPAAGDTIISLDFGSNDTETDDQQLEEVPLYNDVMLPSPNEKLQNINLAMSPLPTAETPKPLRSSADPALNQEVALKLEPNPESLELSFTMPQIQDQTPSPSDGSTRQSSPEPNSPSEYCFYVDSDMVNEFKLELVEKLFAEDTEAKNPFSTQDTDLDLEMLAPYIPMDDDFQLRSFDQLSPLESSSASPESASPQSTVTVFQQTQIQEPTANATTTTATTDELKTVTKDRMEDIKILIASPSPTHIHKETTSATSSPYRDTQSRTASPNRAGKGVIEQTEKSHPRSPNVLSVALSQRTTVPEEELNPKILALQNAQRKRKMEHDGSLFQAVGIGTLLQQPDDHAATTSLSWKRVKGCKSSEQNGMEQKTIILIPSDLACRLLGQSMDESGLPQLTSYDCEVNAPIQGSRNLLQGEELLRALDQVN
Method in brief: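 In this multiplexed cell assay, HepG2 cells bearing transfected cis reporters are dosed for 24 h and reporter mRNA is read by RT-PCR plus capillary electrophoresis; signal increases and decreases are both scored against DMSO.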

[8] = target: Hepatocyte nuclear factor 6 (Homo sapiens) (UniProt Q9UBC0); experiment: ATG_HNF6_CIS: Attagene CIS-FACTORIAL HepG2 Assay for human Hepatocyte Nuclear Factor 6 (HNF6) (AID 2282952); settings: HepG2 Attagene cis-factorial HNF6 reporter transcription; actives raise or lower the signal
Hepatocyte nuclear factor 6 (Homo sapiens), sequence (Q9UBC0 whole entry, looked up): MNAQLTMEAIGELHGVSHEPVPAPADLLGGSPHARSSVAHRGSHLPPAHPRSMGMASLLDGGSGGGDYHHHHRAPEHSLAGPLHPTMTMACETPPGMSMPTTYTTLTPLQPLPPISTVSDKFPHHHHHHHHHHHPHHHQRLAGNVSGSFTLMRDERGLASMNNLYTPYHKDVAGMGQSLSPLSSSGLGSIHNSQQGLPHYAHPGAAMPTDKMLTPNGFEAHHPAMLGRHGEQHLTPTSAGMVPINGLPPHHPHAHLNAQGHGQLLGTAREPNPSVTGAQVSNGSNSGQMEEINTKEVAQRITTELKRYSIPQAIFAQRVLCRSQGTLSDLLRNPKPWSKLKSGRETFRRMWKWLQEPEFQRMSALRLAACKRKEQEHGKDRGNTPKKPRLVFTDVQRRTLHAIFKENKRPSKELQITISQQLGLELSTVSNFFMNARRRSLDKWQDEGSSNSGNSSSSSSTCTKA
Method in brief: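 Endogenous transcription factor activity in human HepG2 liver cells was captured through cis-regulated reporter constructs. After 24 h treatment, reporter mRNA was measured by RT-PCR with capillary electrophoresis, and activity was fitted in both directions relative to DMSO.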

[9] = target: Heat shock factor protein 1 (Homo sapiens) (UniProt Q00613); experiment: ATG_HSE_CIS: Attagene CIS-FACTORIAL HepG2 Assay for human Heat Shock Transcription Factor 1 (HSE) (AID 2282953); settings: HepG2 HSE cis-reporter, Attagene RNA transcription; actives raise or lower the signal
Heat shock factor protein 1 (Homo sapiens), sequence (Q00613 whole entry, looked up): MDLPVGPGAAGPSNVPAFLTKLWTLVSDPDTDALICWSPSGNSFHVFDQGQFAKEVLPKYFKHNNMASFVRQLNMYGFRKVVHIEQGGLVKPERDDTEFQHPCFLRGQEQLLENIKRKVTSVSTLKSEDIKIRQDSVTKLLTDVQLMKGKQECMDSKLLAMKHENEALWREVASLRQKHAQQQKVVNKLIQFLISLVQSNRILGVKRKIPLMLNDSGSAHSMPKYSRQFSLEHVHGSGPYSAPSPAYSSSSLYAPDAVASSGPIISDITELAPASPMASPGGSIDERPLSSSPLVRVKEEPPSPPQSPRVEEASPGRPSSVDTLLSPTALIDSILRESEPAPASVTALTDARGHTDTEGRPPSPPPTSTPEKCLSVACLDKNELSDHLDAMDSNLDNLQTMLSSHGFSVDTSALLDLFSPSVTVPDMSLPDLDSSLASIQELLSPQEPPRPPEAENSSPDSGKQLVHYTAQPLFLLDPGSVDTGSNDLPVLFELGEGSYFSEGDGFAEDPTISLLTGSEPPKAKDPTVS
Method in brief: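 Liver-derived HepG2 cells carry transiently introduced multiple reporter units governed by cis promoters. Reporter RNA measured 24 h post-dose through reverse transcription, PCR amplification, fluorescent labelling and capillary electrophoresis, normalised to DMSO.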

[10] = ATG_RORE_CIS: Attagene CIS-FACTORIAL HepG2 Assay for human RAR-related Orphan Receptor Element (RORE) (AID 2282959); settings: HepG2 Attagene cis-factorial RORE reporter, mRNA; actives raise or lower the signal
Method in brief: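 Fluorescence intensity of reporter-specific cDNA fragments, separated by capillary electrophoresis, gives the signal. Source: HepG2 liver cells transiently transfected with cis-element reporters and exposed 24 h; DMSO-normalized bidirectional fit.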

[11] = ATG_TA_CIS: Attagene CIS-FACTORIAL HepG2 Assay for human TA Basal Promoter (AID 2282964); settings: HepG2 Attagene CIS-factorial TA basal promoter reporter; actives raise or lower the signal
Method in brief: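 Background internal-marker endpoint from a 52-component HepG2 cis-reporter panel. Cells treated 24 h; reporter transcripts quantified via RT-PCR and CE fluorescence against DMSO baseline.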

[12] = ATG_TGFb_CIS: Attagene CIS-FACTORIAL HepG2 Assay for human Transforming Growth Factor (TGF) (AID 2282967); settings: HepG2 Attagene CIS TGFb reporter, mRNA transcription; actives raise or lower the signal
Method in brief: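 Liver HepG2 line, cis-factorial reporter panel, 24 h dosing. Quantitation: RT-PCR products labeled with 6-FAM, cut with HpaI, resolved by capillary electrophoresis; DMSO-referenced bidirectional analysis.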

[13] = ATG_VDRE_CIS: Attagene CIS-FACTORIAL HepG2 Assay for human Vitamin D Receptor Element (VDRE) (AID 2282968); settings: HepG2 VDRE cis-reporter transcription, actives raise or lower the signal
Method in brief: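 Transfected HepG2 reporter cells, chemical treatment 24 h. RNA isolated, cDNA amplified with reporter-specific primers, products analysed by capillary electrophoresis. Endpoint fitted in both directions versus DMSO.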

[14] = ATG_NFI_CIS: Attagene CIS-FACTORIAL HepG2 Assay for human Nuclear Factor I (NFI) (AID 2282989); settings: HepG2 cis-regulatory reporter, NFI response element transcription; actives raise or lower the signal
Method in brief: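 Transfected HepG2 liver cells, exposed 24 h, supplied total RNA for oligo(dT) reverse transcription and reporter-specific PCR. Labelled, HpaI-cut fragments were sized by capillary electrophoresis; DMSO set the baseline for bidirectional fitting.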

[15] = target: Myc proto-oncogene protein (Homo sapiens) (UniProt P01106); experiment: ATG_Myc_CIS: Attagene CIS-FACTORIAL HepG2 Assay for human Myelocytomatosis (Myc) Proto-Oncogene Transcription Factor (AID 2282990); settings: HepG2, Attagene cis-reporter transcription factor activity; actives raise or lower the signal
Myc proto-oncogene protein (Homo sapiens), sequence (P01106 whole entry, looked up): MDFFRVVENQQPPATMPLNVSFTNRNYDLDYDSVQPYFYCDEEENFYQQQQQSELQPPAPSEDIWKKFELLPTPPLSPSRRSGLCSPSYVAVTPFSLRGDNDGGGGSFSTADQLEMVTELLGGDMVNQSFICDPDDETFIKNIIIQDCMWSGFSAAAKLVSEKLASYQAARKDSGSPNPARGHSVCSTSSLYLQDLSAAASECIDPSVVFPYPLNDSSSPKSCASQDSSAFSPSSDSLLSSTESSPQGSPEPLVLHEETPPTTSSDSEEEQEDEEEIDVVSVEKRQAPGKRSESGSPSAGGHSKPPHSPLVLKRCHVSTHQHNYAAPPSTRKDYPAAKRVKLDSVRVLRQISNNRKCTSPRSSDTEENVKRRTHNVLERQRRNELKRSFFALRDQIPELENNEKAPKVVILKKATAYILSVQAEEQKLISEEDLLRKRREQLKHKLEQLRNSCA
Method in brief: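 DMSO-normalised, bidirectionally fitted reporter mRNA signal. HepG2 cells transfected with cis reporter constructs, treated 24 h; transcripts detected by RT-PCR, 6-FAM primer extension and CE.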

[16] = ATG_NRF2_ARE_CIS: Attagene CIS-FACTORIAL HepG2 Assay for human Nuclear Factor Erythroid 2 Related Factor 2 (NFR2) response to Antioxidant Response Elements (ARE) (AID 2282992); settings: HepG2 Attagene ARE/NRF2 reporter, transcription factor activity; actives raise or lower the signal;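 on AC50: reporter mRNA level measured by RT-PCR and capillary electrophoresis fluorescence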
Method in brief: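 Endogenous transcription factor activity in human liver HepG2 cells is tracked via a cis-element-driven reporter within a multiplexed set. mRNA induction is read by RT-PCR and capillary electrophoresis after 24 h, with DMSO as baseline.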

[17] = target: Cellular tumor antigen p53 (Homo sapiens) (UniProt P04637); experiment: ATG_p53_CIS: Attagene CIS-FACTORIAL HepG2 Assay for human p53 Transcription Factor (AID 2282994); settings: HepG2 p53 cis-element reporter, Attagene mRNA; actives raise or lower the signal
Cellular tumor antigen p53 (Homo sapiens), sequence (P04637 whole entry, looked up, the tested form may be a part): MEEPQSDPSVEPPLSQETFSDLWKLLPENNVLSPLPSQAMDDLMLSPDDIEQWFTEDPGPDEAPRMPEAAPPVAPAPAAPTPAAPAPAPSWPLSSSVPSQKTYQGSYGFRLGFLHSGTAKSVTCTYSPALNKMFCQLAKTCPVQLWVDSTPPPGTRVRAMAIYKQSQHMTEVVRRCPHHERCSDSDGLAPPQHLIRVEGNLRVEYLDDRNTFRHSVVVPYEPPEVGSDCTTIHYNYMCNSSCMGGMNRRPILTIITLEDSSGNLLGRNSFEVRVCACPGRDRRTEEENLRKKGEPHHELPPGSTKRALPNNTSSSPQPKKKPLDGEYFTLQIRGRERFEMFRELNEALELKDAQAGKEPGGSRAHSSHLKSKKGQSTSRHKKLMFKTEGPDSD
Method in brief: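 Steps: transfect HepG2 with multiplexed cis reporter constructs; dose chemicals 24 h; extract RNA, reverse-transcribe, PCR-amplify reporter sequences; FAM-label, HpaI-digest, resolve fragments by CE. Activity fitted both directions relative to DMSO.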

[18] = ATG_Sox_CIS: Attagene CIS-FACTORIAL HepG2 Assay for human SRY-box transcription factor (SOX) (AID 2282960); settings: HepG2 Attagene cis-factorial SOX reporter, mRNA; actives raise or lower the signal
Method in brief: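 After 24 h of chemical treatment, transfected HepG2 reporter cells are lysed for total RNA. Transcript levels come from RT-PCR with labelled primer extension and capillary electrophoresis, analysed bidirectionally versus DMSO.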

[19] = ATG_M_06_TRANS: Attagene TRANS-FACTORIAL HepG2 Assay for M06 Transcription Factor (Internal Marker) (AID 2282983; active means hit-call score of the fitted dose curve at least 0.9, where 1 is the maximum); settings: HepG2 Attagene TRANS M06 internal marker reporter
Method in brief: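 Human liver HepG2 cells bearing transiently transfected chimeric NR-GAL4 reporter units were treated with chemicals for 24 h. Total RNA was reverse-transcribed, reporter sequences amplified and labelled, then quantified by capillary electrophoresis. Activity was fitted upward relative to DMSO.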

[20] = target: Nuclear receptor subfamily 1 group I member 2 (Homo sapiens) (UniProt O75469); experiment: ATG_PXR_TRANS: Attagene TRANS-FACTORIAL HepG2 Assay for human Pregnane X Receptor (PXR) (AID 2283008; active means hit-call score of the fitted dose curve at least 0.9, where 1 is the maximum)
Nuclear receptor subfamily 1 group I member 2 (Homo sapiens), sequence (O75469 whole entry, looked up, the tested form may be a part): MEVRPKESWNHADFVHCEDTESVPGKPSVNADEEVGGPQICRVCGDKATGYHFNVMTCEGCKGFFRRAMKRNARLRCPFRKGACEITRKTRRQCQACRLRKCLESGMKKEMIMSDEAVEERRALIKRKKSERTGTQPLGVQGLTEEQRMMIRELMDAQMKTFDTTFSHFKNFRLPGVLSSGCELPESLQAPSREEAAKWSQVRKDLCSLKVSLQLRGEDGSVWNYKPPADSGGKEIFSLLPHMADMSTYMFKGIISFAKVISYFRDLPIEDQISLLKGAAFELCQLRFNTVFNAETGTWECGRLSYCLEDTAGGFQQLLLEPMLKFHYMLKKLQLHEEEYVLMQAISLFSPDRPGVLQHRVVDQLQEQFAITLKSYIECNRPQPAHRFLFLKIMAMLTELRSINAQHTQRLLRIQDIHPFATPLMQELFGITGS
Method in brief: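 HepG2 transfected (FuGene 6) with GAL4-UAS reporter units + PXR-Gal4 chimera; dosed 24 h. Total RNA → oligo(dT) RT → PCR → 6-FAM primer extension → HpaI cut → CE. Gain-of-signal vs DMSO.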

Compound: OCCc1ccccn1
- outcome [1]: inactive
- outcome [2]: inactive
- outcome [3]: inactive
- outcome [4]: inactive
- outcome [5]: inactive
- outcome [6]: inactive
- outcome [7]: inactive
- outcome [8]: inactive
- outcome [9]: inactive
- outcome [10]: inactive
- outcome [11]: inactive
- outcome [12]: inactive
- outcome [13]: inactive
- outcome [14]: inactive
- outcome [15]: inactive
- outcome [16]: inactive
- outcome [17]: inactive

Compound: Clc1ccccn1
- outcome [1]: inactive
- outcome [2]: inactive
- outcome [4]: inactive
- outcome [5]: inactive
- outcome [6]: inactive
- outcome [7]: inactive
- outcome [8]: inactive
- outcome [9]: inactive
- outcome [10]: inactive
- outcome [18]: inactive
- outcome [11]: inactive
- outcome [12]: inactive
- outcome [13]: inactive
- outcome [19]: inactive
- outcome [14]: inactive
- outcome [15]: inactive
- outcome [16]: inactive
- outcome [17]: inactive

Compound: CCCc1c(OCCCCc2nn[nH]n2)ccc(C(C)=O)c1O
- AC50 [1]: 135 µM (active)
- outcome [2]: inactive
- outcome [3]: inactive
- outcome [4]: inactive
- outcome [5]: inactive
- outcome [6]: inactive
- outcome [8]: inactive
- outcome [9]: inactive
- AC50 [10]: 33.2 µM (active)
- outcome [12]: inactive
- outcome [13]: inactive
- outcome [19]: inactive
- outcome [14]: inactive
- outcome [15]: inactive
- AC50 [16]: 100 µM (active)
- outcome [17]: inactive
- outcome [20]: inactive

Compound: CC1=C(CC(=O)O)c2cc(F)ccc2/C1=C\c1ccc(S(C)=O)cc1 (stereo not drawn)
- outcome [1]: inactive
- outcome [2]: inactive
- outcome [3]: inactive
- outcome [5]: inactive
- AC50 [6]: 44.9 µM (active)
- outcome [8]: inactive
- AC50 [9]: 180 µM (active)
- outcome [10]: inactive
- outcome [11]: inactive
- outcome [12]: inactive
- outcome [14]: inactive
- outcome [15]: inactive
- AC50 [16]: 23 µM (active)
- outcome [17]: inactive
- AC50 [20]: 26.5 µM (active)

Compound: Cc1cc(C)c(S(=O)(=O)O)cc1N=Nc1cc(S(=O)(=O)O)c2ccccc2c1O
- outcome [1]: inactive
- outcome [2]: inactive
- outcome [3]: inactive
- outcome [4]: inactive
- outcome [5]: inactive
- outcome [7]: inactive
- outcome [8]: inactive
- outcome [9]: inactive
- outcome [10]: inactive
- outcome [18]: inactive
- outcome [12]: inactive
- outcome [13]: inactive
- outcome [19]: inactive
- outcome [14]: inactive
- outcome [15]: inactive
- AC50 [16]: 72.2 µM (active)
- outcome [17]: inactive
- outcome [20]: inactive

Compound: CCO[Si](CCCN)(OCC)OCC
- outcome [1]: inactive
- outcome [2]: inactive
- outcome [3]: inactive
- outcome [4]: inactive
- outcome [5]: inactive
- outcome [6]: inactive
- outcome [7]: inactive
- outcome [8]: inactive
- outcome [9]: inactive
- outcome [10]: inactive
- outcome [18]: inactive
- outcome [11]: inactive
- outcome [12]: inactive
- outcome [13]: inactive
- outcome [19]: inactive
- outcome [14]: inactive
- outcome [15]: inactive
- outcome [16]: inactive
- outcome [17]: inactive

Compound: COCCCN
- outcome [1]: inactive
- outcome [2]: inactive
- outcome [3]: inactive
- outcome [4]: inactive
- outcome [5]: inactive
- outcome [6]: inactive
- outcome [7]: inactive
- outcome [8]: inactive
- outcome [9]: inactive
- outcome [10]: inactive
- outcome [18]: inactive
- outcome [11]: inactive
- outcome [12]: inactive
- outcome [13]: inactive
- outcome [14]: inactive
- outcome [15]: inactive
- outcome [16]: inactive
- outcome [17]: inactive

Compound: CC1(C)S[C@@H]2[C@H](NC(=O)[C@H](N)c3ccccc3)C(=O)N2[C@H]1C(=O)O
- outcome [1]: inactive
- outcome [2]: inactive
- outcome [3]: inactive
- outcome [4]: inactive
- outcome [5]: inactive
- outcome [8]: inactive
- outcome [9]: inactive
- outcome [10]: inactive
- outcome [18]: inactive
- outcome [12]: inactive
- outcome [19]: inactive
- outcome [14]: inactive
- outcome [15]: inactive
- outcome [16]: inactive
- outcome [17]: inactive
- outcome [20]: inactive
